Sampled rows, rich in hits. Any-hit rate of the full collection: about 2.4%.
Pol beta inh – qHTS Assay for Inhibitors of DNA Polymerase Beta. Pol beta primer extension/strand displacement, fluorescence kinetic. 340,000 tested, 1.3% active. AID 485314, 2010. P06746. Potency, µM (doses to about 114 µM), for inactives: at the highest dose activity change, negative = inhibition, usual class: inhibitors; further: on the % scale 0 is the no-effect control and ±100 the full control effect
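Preincubation: enzyme (10 nM) with compound, 15 min, RT. Reaction: substrate added to 50 nM final. Reads: 0 and 10 min. Analysis: normalized, Hill fit.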
Pol iota inh – qHTS for Inhibitors of Polymerase Iota | DNA polymerase iota (Homo sapiens), Q9UNA4 | Pol iota fluorescent replication assay, 10 min | Potency, µM (top dose mostly 115 µM), for the others: at the highest dose activity, negative = inhibition, hits mostly inhibitors | 390,000 tested, 1% active | AID 588590, 2011
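Pol iota at 10 nM preincubated 15 min with compounds at room temperature; reaction started with fluorescent substrate, 50 nM final. Fluorescence read kinetically at 0 and 10 min; buffer-only wells as negative control.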
Pol eta inh – qHTS for Inhibitors of Polymerase Eta. DNA polymerase eta (Homo sapiens), Q9Y253. recombinant Pol eta, fluorescent DNA replication assay. Potency, µM (doses to about 114 µM), without a hit: at the top dose activity change, negative = inhibition, usual class: inhibitors. 390,000 tested, 1.2% active; further: on the % scale 0 is the no-effect control and ±100 the full control effect
Target sequence (Q9Y253 whole entry, looked up): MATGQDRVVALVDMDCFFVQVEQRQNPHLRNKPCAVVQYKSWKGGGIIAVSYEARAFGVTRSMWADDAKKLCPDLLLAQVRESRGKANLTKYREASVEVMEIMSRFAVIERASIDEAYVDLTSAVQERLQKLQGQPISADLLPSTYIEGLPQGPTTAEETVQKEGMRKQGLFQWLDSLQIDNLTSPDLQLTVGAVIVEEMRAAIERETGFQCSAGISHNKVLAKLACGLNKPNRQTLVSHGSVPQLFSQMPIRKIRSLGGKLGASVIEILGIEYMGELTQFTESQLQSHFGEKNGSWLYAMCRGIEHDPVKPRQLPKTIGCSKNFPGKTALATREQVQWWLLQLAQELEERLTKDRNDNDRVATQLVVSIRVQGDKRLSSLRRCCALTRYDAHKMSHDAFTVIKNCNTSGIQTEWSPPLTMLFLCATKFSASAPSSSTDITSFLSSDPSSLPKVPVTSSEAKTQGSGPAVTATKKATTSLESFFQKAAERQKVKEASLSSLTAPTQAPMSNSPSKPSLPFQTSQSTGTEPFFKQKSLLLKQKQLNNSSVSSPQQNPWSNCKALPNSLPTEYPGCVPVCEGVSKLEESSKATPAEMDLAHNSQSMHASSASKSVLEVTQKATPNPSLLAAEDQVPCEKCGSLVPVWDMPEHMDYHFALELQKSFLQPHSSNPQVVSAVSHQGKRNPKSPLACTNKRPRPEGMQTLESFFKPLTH
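Pol eta (10 nM) was preincubated with compounds for 15 min at room temperature, after which fluorescent replication substrate (50 nM final) was added to start the reaction. Fluorescence was read kinetically at 0 and 10 min.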
POLK inh – qHTS for Inhibitors of Polymerase Kappa | DNA polymerase kappa (Homo sapiens), Q9UBT6 | purified Pol kappa, fluorescent DNA synthesis assay, 10 min | Potency, µM (top dose mostly 107 µM), for inactives: at the top dose activity, negative = inhibition, usual class: inhibitors | 400,000 tested, 0.53% active | AID 588579, 2011; further: on the % scale 0 is the no-effect control and ±100 the full control effect
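Inhibition of 10 nM Pol kappa is measured by a fluorescent read-out at 0 and 10 min following addition of 50 nM substrate (final), with a 15-min room-temperature compound preincubation.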
FEN1 inhibitor – qHTS Assay for the Inhibitors of Human Flap endonuclease 1 (FEN1) | P39748 | Recombinant FEN1 flap cleavage, fluorescence, 15 min | Potency, µM (series often up to 114 µM), inactives show at the highest dose activity change, negative = inhibition, actives largely listed as inhibitors | 390,000 tested, 0.35% active | AID 588795, 2011; further: on the % scale 0 is the no-effect control and ±100 the full control effect; nearly all actives have a fitted effect of over 65% in size
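Nuclease activity of 10 nM FEN1 was measured after 15 min of room-temperature exposure to titrated compounds, by adding 50 nM flap substrate and reading plates at 0 and 15 min.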
WRN helicase inh – qHTS for Inhibitors of WRN Helicase. Potency, µM (doses to about 114 µM), for the others: at the top dose activity change, negative = inhibition, actives largely listed as inhibitors. 360,000 tested, 0.46% active. Bifunctional 3'-5' exonuclease/ATP-dependent helicase WRN (Homo sapiens), Q14191. AID 651768, 2012. WRN helicase unwinding, fluorescent forked duplex, kinetic; further: on the % scale 0 is the no-effect control and ±100 the full control effect; nearly all actives have a fitted effect of over 55% in size
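Kinetic fluorescence helicase assay: unwinding of a quenched forked DNA duplex (100 nM final) with 2 mM ATP final raises red fluorescence (525/598 nm). Compounds sat 15 min at room temperature with 20 nM WRN beforehand.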
Starred values were filed as active, the others as inactive; u = inconclusive; x = no result shown; ! = not active in a repeat; [ ] = another dose, or the depositor's remark. The call rests on the fitted dose curve; in most records, active means well fitted curve in the direction sought with a large enough effect; inconclusive means small, poorly fitted or top-dose-only effect, or another doubt; inactive means no such curve, though single readings can be large; an effect the other way counts as inactive or inconclusive. Potency means the concentration at half of the fitted maximal effect.

SMILES	Pol beta inh	Pol iota inh	Pol eta inh	POLK inh	FEN1 inhibitor	WRN helicase inh
COc1ccc(CNC(=O)CCc2c(C)c3cc4c(C)c(C)oc4cc3oc2=O)cc1	22.4µM*	12.5%	-24.0%	-5.7%	-8.3%	x
O=[N+]([O-])c1ccc(S(=O)Cc2ccccc2)c([N+](=O)[O-])c1 (configuration not stated)	x	u	13.9%	-12.2%	u	10µM*
CC(=O)NC(Cc1ccc(O)cc1)C(=O)NCC(N)C(=O)c1ccccc1 (configuration not stated)	x	-10.4%	x	0.0%	9.2%	x
Cc1ccccc1C(=O)Nc1ccc(S(=O)(=O)N2CCC(c3nc4ccccc4s3)CC2)cc1	-0.4%	57.2%	-5.3%	-15.2%	-1.1%	x
COc1cc(OC)c(NC(=O)c2cnn(-c3ccccc3)c2-n2cccc2)cc1Cl	50.1µM*	u	-0.2%	-2.3%	-2.2%	x
O=C(NCCN1CCOCC1)C1(C(F)(F)F)C/C(=C/CCO)CCCO1 (configuration not stated)	x	14.8%	x	0.7%	15.2%	x
CCOc1cccc(C2/C(=C(/O)c3ccc4c(c3)CC(C)O4)C(=O)C(=O)N2CCN2CCOCC2)c1 (configuration not stated)	-10.0%	-13.1%	-8.5%	3.9%	6.7%	2.2%
COc1cccc(N2CC(C(=O)Nc3nnc(SCc4cccnc4)s3)CC2=O)c1 (configuration not stated)	25.1µM*	u	u	-7.9%	-1.9%	-23.2%
Cc1cc2ccccn2c1C(=O)c1nc(NCc2ccccc2)ncc1Cl	3.8%	79.4µM*!	-12.0%	4.3%	2.9%	-0.8%
COc1ccc(S(=O)(=O)NCc2cccs2)cc1	25.1µM*	-13.6%	-4.2%	-26.9%	-5.1%	-7.7%
CC(C)(C)n1ncc2c(=O)n(Cc3ccc(Cl)c(OC(F)(F)F)c3)cnc21	x	1.4%	x	-12.0%	-31.7%	x
COc1cc(/C=C2\SC(=S)N(c3cccnc3)C2=O)ccc1O	u	u	4.0%	u	-25.0%	u
COc1ccccc1C(=O)NCC(=O)N/N=C/c1cc(Br)ccc1OC(=O)/C=C\c1ccco1	-4.9%	u	-7.9%	31.6µM*	u	0.9%[11.6 µM]
O=C(Cc1cccs1)N(c1ccccc1)C1C=CS(=O)(=O)C1 (configuration not stated)	u	56.2µM*	-7.9%	-11.0%	-0.9%	-1.2%[11.6 µM]
CCc1ccccc1OCC(=O)Nc1nc(-c2cccnc2)cs1	34.7%	61.7%	-5.8%	-18.8%	-10.3%	-14.4%
Cc1ccc(NC(=O)CC(=O)Nc2ccc(C)cc2C)c(C)c1	38.8%	3.3%	-8.9%	8.5%	0.0%	13.6%
COc1ccc(CNC(=O)C2CCN(S(=O)(=O)c3ccc4nc5c(c(C(=O)O)c4c3)CC(C)CC5)CC2)cc1 (configuration not stated)	u	89.1µM*	u	-10.8%	-6.0%	-8.7%
COc1ccc(C(=O)Nc2cccc(NC(C)=O)c2)cc1OC	8.91µM*	u	u	u	-1.3%	-5.9%
COc1ccc(Br)cc1C1C(C(=O)Nc2ccc(C)cc2C)=C(C)Nc2ncnn21 (configuration not stated)	-21.9%	3.4%	-10.9%	-18.3%	-6.8%	x
COCCn1c(SCC(=O)NC2CCCC2)nc2cccnc21	-10.8%	9.6%	-7.8%	12.7%	3.9%	1.8%
CCCN1CCC(=O)N(CCN=[N+]=[N-])CC1	31.6µM*	-28.9%	5.0%	-2.0%	-8.7%	0.4%
Cc1ccc(C)c(NC(=O)CN(C)C(=O)c2cccc(Oc3ccccc3)c2)c1	x	1.9%	-2.7%	-13.4%	8.6%	-8.2%
CC(C)(C)C1CCc2onc(C(=O)Nc3sc4c(c3C#N)CCCC4)c2C1 (configuration not stated)	-0.7%	2.7%	-14.4%	3.3%	u	x
CC(C)c1ccc(NC(=O)c2cc3c([nH]c2=O)CC(C)(C)CC3=O)cc1	x	-7.9%	x	-2.3%	-9.7%	x
Nc1nc(N)nc(-c2cccc(Cl)c2Cl)n1	x	16.4%	2.1%	-19.5%	-9.8%	-3.1%
SMILES	Pol beta inh	Pol iota inh	Pol eta inh	POLK inh	FEN1 inhibitor	WRN helicase inh
NC(=O)CC[C@@H]1NC(=O)[C@H](CO)NC(=O)c2cc([N+](=O)[O-])cc(I)c2OCC[C@@H](C(N)=O)NC1=O	-0.7%	17.3%	-7.4%	-17.3%	-3.8%	-4.1%
CC(Sc1nnc(-c2cccs2)n1-c1ccccc1)C(=O)NCc1ccco1 (configuration not stated)	20.2%	7.6%	u	-6.8%	-2.0%	-4.1%[57.1 µM]
CCc1ccc(NS(=O)(=O)c2cc(OC)ccc2OC)cc1	-1.9%	19.7%	-19.5%	-9.0%[60.1 µM]	3.9%	-3.9%
COC(=O)CCCC1=CC2=CC(=O)C(C)(OC(=O)C3CCCC3)C(=O)C2=CO1 (configuration not stated)	44.7µM*	22.4µM*	20µM*	u	u	u
Cn1ncc(C#N)c1/N=C/N1CCCC1	89.1µM*	-3.8%	-5.9%	7.3%	8.2%	0.8%
COc1ccc(NC(=O)c2c(NCc3ccc(C)o3)sc3c2CCCCC3)c(OC)c1	-2.5%	u	-8.0%	-14.8%[60.1 µM]	-14.8%	x
O=C1C2C3C=CC(C3)C2C(=O)N1CNc1ccc(O)cc1 (configuration not stated)	39.8µM*	x	x	x	x	x
C/C=C/C=C\C(=O)Nc1cccc(C2=NOC3(C2)C[C@H](C(N)=O)N(C(=O)CC#N)C3)c1 (some centres not stated)	50.1µM*	14.1µM*	44.7µM*	79.4µM*	u	44.7µM*
COc1cccc(/C=C/C(=O)OCC(=O)NCCNC(=O)COC(=O)/C=C/c2cccc(OC)c2)c1	x	-15.6%	-15.9%	-3.2%	-2.1%	9.1%
Cc1ccc(-c2cc(C(=O)N/N=C/C(Br)=C/c3ccccc3)n[nH]2)o1	35.5µM*	u	-4.7%	u	-3.2%	-10.7%[11.6 µM]
CCCCCc1c2c(cc(O)c1C(=O)O)OC(=O)c1cc(C(=O)CCCC)c(OC)cc1O2	x	u	79.4µM*	-7.1%	u	u
C[n+]1ccc(/C=C/c2ccc(F)cc2)c2ccccc21	x	-29.0%	x	-28.0%	-7.4%	x
COC(=O)c1ccc([C@H]2Nc3ccc(S(=O)(=O)Nc4ccc(F)cc4)cc3[C@H]3C=CC[C@H]32)cc1	-0.6%	-17.1%	1.7%	-30.3%	-20.1%	x
NC(CSC(c1ccccc1)(c1ccccc1)c1cccc2ccccc12)C(=O)O (configuration not stated)	x	u	20µM*	u	-20.1%	u

From PubChem
